Screening results: PubChem, National Center for Advancing Translational Sciences (NCATS)
The entries come from a sample that favours hits as a whole.
Marburg entry inh = qHTS for inhibitors of binding or entry into cells for Marburg Virus; hit rate 1.8% among 300,000; AID 540276, 2011; Marburg virus pseudotyped entry inhibition, cell reporter; Potency, µM (titrated, usually from 37.8 µM), for the others: at the top dose activity change, negative = inhibition, actives largely listed as inhibitors; calls by dose curve; tested in HEK293 cells; further: potency means the concentration at half of the fitted maximal effect; on the % scale 0 is the no-effect control and ±100 the full control effect
Cycloheximide cs = Cycloheximide Counterscreen for Small Molecule Inhibitors of Shiga Toxin; AID 2314, 2010; max response, %; cell reporter, cycloheximide protein synthesis inhibition counterscreen; hit rate 12% among 300,000; in the data active means max response mostly above about 13%, no sharp cut-off; inactive means mostly below about 14%; further: read at 38.3 µM for the half of the compounds with a filed dose; 0% is about no effect
Shiga toxin inh = A qHTS for Small Molecule Inhibitors of Shiga Toxin; Vero cells, Shiga toxin protein synthesis inhibition reporter; hit rate 9.2% among 290,000; inhibition, % at 38.7 µM; AID 2315, 2010; in the data active means inhibition mostly above about 28%, no sharp cut-off; inactive means mostly below about 43%; further: 0% is about no effect
AMA1 RON2 block = qHTS for Inhibitors of AMA1-RON; Towards Development of Antimalarial Drug Lead: Primary Screen | Potency, µM (doses to about 58.2 µM), inactives show at the highest dose activity change, negative = inhibition, usual class: inhibitors | Plasmodium falciparum AMA1 (3D7) - RON2 peptide interaction | AID 720542, 2013 | hit rate 0.2% among 360,000 | AlphaScreen AMA1-biotinylated RON2 peptide binding; active means well fitted inhibition curve with a large enough effect; inconclusive means small, poorly fitted or top-dose-only effect; inactive means no such curve, though single readings can be large or run the other way;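 further: potency means the concentration at half of the fitted maximal effect; 0% = vehicle wells and -100% = peptide control; nearly all actives have a fitted effect of over 45% in size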
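AMA1 (3D7) with his tag at 25 nM final met compounds first, then biotinylated RON2 peptide at 25 nM; detection used donor plus acceptor beads, 10 µg/mL apiece, read by AlphaScreen after 30 min at room temperature.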
LASV entry inh = qHTS for Inhibitors of binding or entry into cells for Lassa Virus. Lassa virus pseudotype entry inhibition, cell reporter. Potency, µM (series often up to 37.9 µM), inactives show at the top dose activity change, negative = inhibition, hits mostly inhibitors. hit rate 1.2% among 300,000; calls by dose curve; tested in HEK293 cells; further: potency means the concentration at half of the fitted maximal effect; on the % scale 0 is the no-effect control and ±100 the full control effect; nearly all actives have a fitted effect of over 50% in size
* = called active by the depositor; ? = inconclusive; · = not tested or not shown; [ ] = dose if it differs, or a comment.

SMILES | Marburg entry inh | Cycloheximide cs | Shiga toxin inh | AMA1 RON2 block | LASV entry inh
Cc1cc(OCC(=O)N2CCCCCC2)ccc1[N+](=O)[O-] | ? | 43* | 17 | -3% | 6%
COc1cc([C@@H]2C(C(C)=O)=C(O)C(=O)N2c2ccc(Br)cn2)ccc1O | -9% | · | · | · | ·
O=C(CN1CCN(C(=O)N2CCCCC2)CC1)Nc1ccc(F)cc1 | -4% | 0 | 15 | 1% | 2%
COc1ccc(Cc2noc(-c3ccc([N+](=O)[O-])cc3)n2)cc1OC | · | -3 | -14 | -24% | ·
Cc1ccc(C#N)c(SCc2ccccc2F)n1 | 0%[46.1 µM] | 7 | 21 | 4% | 18%
O=C(COC(=O)c1ccc[nH]c1=O)NCCCc1ccccc1 | · | · | · | -2% | ·
CCOC(=O)c1cnc2ccc(C)cc2c1Sc1ccccc1 | 28% | 34* | 62* | 14% | 15%
CC(=O)Nc1cc(C(=O)Nc2ccc3c(c2)N(C)C(=O)c2ccccc2S3)ccc1C | · | · | · | · | -9%[46.1 µM]
O=C(CCS(=O)(=O)c1ccccc1)Nc1nc2cc3c(cc2s1)OCCO3 | · | 45* | 90* | -13% | ·
CCOC(=O)c1ccc(NC(=O)CC2C(=O)N(c3ccc(F)cc3)C(=O)N2Cc2cccnc2)cc1 (stereo not given) | · | · | · | · | -4%[46.1 µM]
CCCCc1ccc(NC(=O)Nc2cnccn2)cc1 | · | 23* | 50* | 3% | ·
Cc1cccc(CSCCNC(=O)CN(c2ccccc2)S(=O)(=O)N(C)C)c1 | 16%[46.1 µM] | · | · | · | 7%[46.1 µM]
c1ccc(NNC2=NCCCCC2)cc1 | · | 17 | 4 | 11% | ·
OCC(O)C1OC(c2ccco2)OC(CO)C1O (stereo not given) | 2%[46.1 µM] | · | · | 3% | 3%[46.1 µM]
CCOc1ccc(C(=O)Nc2cccc(C(=O)O)c2)cc1Cl | ? | 38* | 59* | -7% | ?
Cc1cc(C)n(-c2nc(C)c(C)c(=O)n2CC(=O)Nc2ccc(OC(F)(F)F)cc2)n1 | · | · | · | · | 11%[46.1 µM]
N/C(CC(=O)Nc1ccc(F)c(Cl)c1)=N\OC(=O)c1cccs1 | ? | -2 | 25 | -7% | -6%
OCCC1CN(CC(c2ccccc2)c2ccccc2)CCN1C1CCCC1 (stereo not given) | 13µM* | -2 | 11 | -17% | ?
Cc1ccsc1/C=N/NC(=O)c1ccc(-n2cccc2)cc1 | ? | 33* | 66* | 34% | 7%
S=c1nc(-c2ccccc2)c(-c2ccccc2)n[nH]1 | · | -5 | -13 | 62% | ·
CN(C)C(=O)c1cc(C(=O)c2ccccc2Br)c[nH]1 | · | 11 | 48 | 2% | ·
Cc1cccc(C)c1OCC(=O)Nc1ccc2c(c1)OCCO2 | · | 26 | 82* | 0% | ·
CCOc1ccc(C(=O)Nc2ncccc2Cl)cc1 | · | 42* | 71* | -2% | ·
COc1cccc(CN2CC(C(=O)N(C)Cc3[nH]c4ccccc4c3C)CCC2=O)c1 (stereo not given) | 17%[46.1 µM] | -1 | -1 | -15% | 2%[46.1 µM]
Cc1cccc(NC(=S)NNC(=O)c2ccc(O)cc2O)c1C | ? | 20* | 35* | 6% | 5%[46.1 µM]
SMILES | Marburg entry inh | Cycloheximide cs | Shiga toxin inh | AMA1 RON2 block | LASV entry inh
O=C(N/N=C/c1cccc([N+](=O)[O-])c1)c1cccs1 | 26% | 26* | 34 | -7% | 4%
Cc1cccc(C(=O)NC(=S)N2CCc3ccccc3C2)c1 | ? | 1 | 5 | 64% | 13%
O=C(NCCN1CCOCC1)c1cc(-c2ccccc2Cl)on1 | 17%[46.1 µM] | 13 | 23 | -7% | -8%[46.1 µM]
CN(C(=O)COC(=O)COc1ccc(Cl)cc1Cl)c1c(N)n(Cc2ccccc2)c(=O)[nH]c1=O | 2% | · | · | -6% | -9%
CCOC(=O)c1cccc(NC(=O)CSc2nnc(-c3ccoc3C)n2CCOC)c1 | 3% | 9.2* | 9 | -2% | 2%
CCOC(=O)N(C)c1c(CC)nc2c(OCc3ccccc3C)cccn12 | · | · | · | -2% | ·
CC(Sc1nnc(-c2cccnc2)n1-c1ccccc1F)C(=O)N1CCCc2ccccc21 (stereo not given) | -1% | 17* | -10 | · | ·
Cc1ccc(-n2ccn(CC(=O)c3ccc(F)cc3)c(=O)c2=O)cc1C | · | · | · | · | -1%[46.1 µM]
O=C(COC(=O)c1ccccc1)NCc1ccco1 | 2% | 1 | -9 | -1% | 1%
COCc1cc(C)nc2c1C(=O)NC(c1ccc(Br)cc1)N2Cc1ccccc1 (stereo not given) | ? | · | · | · | 5%[46.1 µM]
COc1ccc(-c2nc(CS(=O)CC(=O)NC3CCCCC3C)c(C)o2)cc1 (stereo not given) | 12%[46.1 µM] | -5 | 2 | -11% | 23%[46.1 µM]
COc1ccc2nc(SCC(=O)Nc3ccc4c(c3)OCCO4)[nH]c2c1 | 5% | 57* | 80* | -12% | 9%
CCn1cc(/C=N/NC(=O)c2ccc3c(c2)OCO3)c(C)n1 | 9% | 16* | 48 | 12% | ?
OC[C@@H]1CN(Cc2cccs2)C[C@H](n2cnc3c(NCc4ccncc4)ncnc32)O1 | · | · | · | 5% | ·
Cc1cc(/C=C2/C(=O)N(C)C(=S)N2C)ccc1N1CCCC1 | ? | 32* | 93* | ? | -11%
CC(C)c1nnc(NC(=O)c2cnccn2)s1 | 17% | 17* | 38* | 74% | 0%
Cc1cccc(NC(=O)CCS(=O)(=O)c2ccccc2)c1 | · | 30* | 47* | -7% | ·
CS(=O)(=O)c1cnc(-c2ccccc2)nc1Oc1ccc(F)cc1 | ? | 1 | 13 | -6% | -3%
Cc1ccc(NC(=S)NNC(=O)c2ccccc2O)c(C)c1 | ? | 33* | 97* | -20% | -17%[46.1 µM]
Fc1cccc(NC(=S)NC2CCCCCCC2)c1 | · | 35* | 75* | 55% | ·
COc1ccc(CCC(=O)NNC(=O)Nc2ccc(C(C)=O)cc2)cc1 | 6% | 5 | -5 | 96% | 0.71µM*
CC(C)(C)C1CCc2c(sc(NC(=O)c3noc4c3CCCC4)c2C#N)C1 (stereo not given) | -16%[46.1 µM] | · | · | · | ?
COC(=O)CNC(=O)CSc1nc2sc(-c3ccccc3)cc2c(=O)n1-c1ccccc1 | · | · | · | 1% | ·
Cn1c(N2CCCC2)nc2c1c(=O)[nH]c(=O)n2C | -4%[46.1 µM] | -1 | -10 | 0% | 23%[46.1 µM]
Cc1ccccc1-c1noc(-c2cccs2)n1 | ? | 55* | 87* | 35% | 8%
COc1cccc(C2C=C(c3ccc(OC)cc3OC)Nc3nnnn32)c1 (stereo not given) | ? | -3 | -4 | -8% | ?
Cc1ccc(/C=C/C(=O)NCc2cccs2)o1 | -13% | 18* | 91* | -12% | ?
